The values below come from PubChem BioAssay.

Structures are written as SMILES. Calls of active or inactive are those of the source.

A short description of experiment [1]: optical density shifts of acrAB sulA E. coli – strain DRC41, OD650, 48 h, E. coli filamentation inducer project, primary screen (AID 1152).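 Also: E. coli MC1000 strain DRC41 lacking acrAB efflux pump and sulA.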 To be noted: higher = more signal, called active from +8 up or from −8 down.
Experiment [2] in a line: probe aLefty1 binding on compound microarray – biochemical, small-molecule microarray, 635/667 nm fluorescence, primary screen (AID 1153).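 Also: score merges spot fluorescence with signal-to-noise ratio from the scanned slide images.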 To be noted: higher = more signal.
The nature of experiment [3]: plasmodial surface anion channel blockers, osmotic lysis – cell-based, P. falciparum Indochina, OD700, 1 h, primary screen (AID 1154). The note with it: P. falciparum Indochina infected RBC osmotic lysis, higher = more signal, called active from +8 up or from −8 down.
A short description of experiment [4]: plasmodial surface anion channel blockers, osmotic lysis – cell-based, P. falciparum Indochina, OD700, 2 h, primary screen (AID 1155).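 Also: lysis reports solute entry through the parasite surface anion channel PSAC.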 To be noted: P. falciparum Indochina infected erythrocytes, higher = more signal, called active from +8 up or from −8 down.
Experiment [5] is described as follows: changes in parasitized red cell lysis, either direction – P. falciparum Indochina, OD700, 3 h, PSAC antagonist project, primary screen (AID 1156). To be noted: P. falciparum-infected erythrocytes, osmotic lysis, higher = more signal, called active from +8 up or from −8 down.
Experiment [6] is described as follows: plasmodial surface anion channel blockers, osmotic lysis – cell-based, P. falciparum Indochina, OD700, 18 h, primary screen (AID 1157). The note with it: P. falciparum Indochina infected erythrocytes, osmotic lysis OD700, 18 h; higher = more signal, called active from +8 up or from −8 down.
Experiment [7] in a line: S6 kinase pathway phospho-S6 level changes – cell-based, A549, cytoblot, luminescence, serum-stimulated, primary screen (AID 1158).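 Also: serum-stimulated A549 lung adenocarcinoma cells; signal is phosphorylated S6 detected by cytoblot immunostaining with HRP secondary.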 The note with it: 5 h, higher = more signal.
The target in experiment [8] is NADPH oxidase 2 (Homo sapiens) (UniProt P04839). Briefly: compounds shifting NOX2 Amplex Red fluorescence – cell-based, HEK293-NOX2, PMA-stimulated, NOX inhibitor project, primary screen (AID 1159). Also: test concentration not given here. To be noted: 45 min, higher = more signal, called active from +8 up or from −8 down.
Chain of NADPH oxidase 2 (Homo sapiens) (P04839 whole entry, looked up): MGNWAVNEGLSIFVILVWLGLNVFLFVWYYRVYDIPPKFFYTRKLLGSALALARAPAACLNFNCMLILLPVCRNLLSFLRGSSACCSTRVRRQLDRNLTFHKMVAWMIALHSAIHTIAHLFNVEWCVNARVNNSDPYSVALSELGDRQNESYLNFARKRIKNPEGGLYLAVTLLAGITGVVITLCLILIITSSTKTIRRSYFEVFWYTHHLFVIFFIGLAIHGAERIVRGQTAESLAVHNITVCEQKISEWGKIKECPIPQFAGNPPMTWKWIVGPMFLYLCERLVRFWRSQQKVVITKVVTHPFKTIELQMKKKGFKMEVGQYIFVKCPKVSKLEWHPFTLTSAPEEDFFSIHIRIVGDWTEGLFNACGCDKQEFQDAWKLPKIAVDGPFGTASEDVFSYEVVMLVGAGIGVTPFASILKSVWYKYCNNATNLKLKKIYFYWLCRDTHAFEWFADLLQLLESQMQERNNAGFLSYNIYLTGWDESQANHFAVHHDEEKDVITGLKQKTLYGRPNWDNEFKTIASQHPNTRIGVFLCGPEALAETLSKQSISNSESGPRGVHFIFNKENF
Experiment [9] has as its target NADPH oxidase 4 (Homo sapiens) (UniProt Q9NPH5). Briefly: compounds shifting NOX4 Amplex Red fluorescence – cell-based, HEK293-NOX4, tetracycline-induced, NOX inhibitor project, primary screen (AID 1160). To be noted: HEK293-NOX4, Amplex Red H2O2 fluorescence, 45 min; higher = more signal, called active from +8 up or from −8 down.
For experiment [10], the target named is NADPH oxidase 5 (Homo sapiens) (UniProt Q96PH1). Briefly: compounds shifting NOX5 Amplex Red fluorescence – cell-based, HEK293-NOX5, NOX inhibitor project, primary screen (AID 1161). To be noted: HEK293-NOX5, ionomycin, 45 min, higher = more signal.
Chain of NADPH oxidase 5 (Homo sapiens) (Q96PH1 whole entry, looked up): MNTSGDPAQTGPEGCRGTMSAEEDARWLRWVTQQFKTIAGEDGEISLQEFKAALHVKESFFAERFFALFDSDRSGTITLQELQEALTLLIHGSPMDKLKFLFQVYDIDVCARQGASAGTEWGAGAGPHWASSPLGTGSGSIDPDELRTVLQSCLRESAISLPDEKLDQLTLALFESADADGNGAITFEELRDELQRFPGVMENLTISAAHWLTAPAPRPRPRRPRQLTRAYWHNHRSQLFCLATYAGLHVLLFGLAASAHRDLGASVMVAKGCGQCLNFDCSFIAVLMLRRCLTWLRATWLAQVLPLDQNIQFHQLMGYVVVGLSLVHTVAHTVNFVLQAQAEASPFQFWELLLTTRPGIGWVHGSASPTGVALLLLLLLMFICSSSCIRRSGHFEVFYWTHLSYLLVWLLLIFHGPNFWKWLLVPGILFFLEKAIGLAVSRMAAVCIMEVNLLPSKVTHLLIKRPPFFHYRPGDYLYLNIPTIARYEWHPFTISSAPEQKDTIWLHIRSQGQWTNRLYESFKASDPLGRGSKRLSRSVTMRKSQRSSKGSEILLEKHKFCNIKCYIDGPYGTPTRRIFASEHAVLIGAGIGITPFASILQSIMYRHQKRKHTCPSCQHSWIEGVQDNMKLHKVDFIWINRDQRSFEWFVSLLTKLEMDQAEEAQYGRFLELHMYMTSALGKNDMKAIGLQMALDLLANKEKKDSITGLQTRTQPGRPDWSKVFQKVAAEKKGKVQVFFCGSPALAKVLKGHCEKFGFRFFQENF

Chain of NADPH oxidase 4 (Homo sapiens) (Q9NPH5 whole entry, looked up): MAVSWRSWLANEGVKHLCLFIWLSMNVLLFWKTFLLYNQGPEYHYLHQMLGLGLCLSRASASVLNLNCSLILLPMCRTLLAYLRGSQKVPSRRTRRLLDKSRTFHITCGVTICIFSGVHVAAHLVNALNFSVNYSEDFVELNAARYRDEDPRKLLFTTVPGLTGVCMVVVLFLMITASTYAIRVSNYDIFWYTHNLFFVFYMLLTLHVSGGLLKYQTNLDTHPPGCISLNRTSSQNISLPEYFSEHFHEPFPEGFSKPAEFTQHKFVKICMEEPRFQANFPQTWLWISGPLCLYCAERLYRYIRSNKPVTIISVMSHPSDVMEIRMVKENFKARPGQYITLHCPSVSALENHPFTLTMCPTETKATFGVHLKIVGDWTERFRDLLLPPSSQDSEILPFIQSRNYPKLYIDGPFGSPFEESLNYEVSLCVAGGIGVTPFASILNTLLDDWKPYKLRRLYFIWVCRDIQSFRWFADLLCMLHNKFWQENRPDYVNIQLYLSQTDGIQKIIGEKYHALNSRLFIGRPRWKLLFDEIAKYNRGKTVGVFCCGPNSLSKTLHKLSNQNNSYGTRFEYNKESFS

Turning to `CCOC(=O)[C@H]1C/C=C/C[C@H](C(=O)OCC)C(=O)O[C@H]2[C@@H](OC)O[C@H](CO)[C@@H](OC(=O)Nc3cccc(F)c3)[C@@H]2OC1=O`, the z-score was 0.0021 (inactive) in experiment [1]; 4.53 (inactive) in experiment [3]; 1.81 (inactive) in [4]; -2.04 (inactive) in experiment [5]; 1.61 (inactive) in experiment [6]; -0.0707 in experiment [7]. For the same molecule, the z-score in experiment [8] was -2.12 (inactive); in experiment [9], -0.389 (inactive); in [10], -1.22. The composite z-score in experiment [2] amounted to 1.53.

`CCCCC=C[C@@H](NC(=O)Oc1cccc(C(F)(F)F)c1)c1ccccc1`: the z-score in [1] was -2.63 (inactive); in experiment [3], 2.41 (inactive); in experiment [4], 0.278 (inactive); in experiment [5], 0.247 (inactive); in experiment [6] it was -1.17 (inactive); in experiment [7] it was 1.31. Further, the figures for the z-score in experiment [8], in [9] and in experiment [10] were -3.82 (inactive), -3.48 (inactive) and -2.98, respectively. In experiment [2], this molecule gave a composite z-score of 1.29.

Consider `C=CC[C@]1(C(=O)N2CCCCC2)N=C(c2ccc(OCCCO)cc2)O[C@H]1c1ccccc1`, for which the z-score in experiment [1] is 0.573 (inactive); in experiment [3], 18.8 (active); in experiment [4] it was 3.99 (inactive); in experiment [5], 1.61 (inactive); in [6], 1.11 (inactive); in experiment [7], -0.232. Further, the z-score in experiment [8] was 0.186 (inactive); in [9], -0.0137 (inactive); in experiment [10], -1.71. Also, in [2], the composite z-score came out at 0.629.

For `CCCCC(O)C1C=CC2C(=O)N(c3ccccc3)C(=O)C2N1Nc1ccccc1F` (stereo not given), the z-score was -1.06 (inactive) in experiment [1]; 0.449 (inactive) in [3]; 1.49 (inactive) in [4]; 0.273 (inactive) in [5]; 1.19 (inactive) in [6]; -1.3 in [7]. Moreover, the z-score in [8] was -1.2 (inactive); in [9], -4.93 (inactive); in [10], -1.88. Also, the composite z-score in [2] came out at 0.328.

On to `C=CCNC(=O)[C@H]1[C@@H]2C(=O)O[C@@H](c3ccccc3)[C@@H](c3ccccc3)N2[C@@H](c2ccc(OCCO)cc2)[C@]12C(=O)N(C(=O)OCCOC)c1ccccc12`, for which the z-score in experiment [1] is 0.159 (inactive); in [3], 5.52 (inactive); in experiment [4], 0.926 (inactive); in experiment [5], 1.22 (inactive); in experiment [6] it was 0.759 (inactive); in experiment [7], 0.182. Besides, the z-score in [8] was 2.35 (inactive); in experiment [9], 0.743 (inactive); in experiment [10] it was -1.51. In addition, the composite z-score in experiment [2] was 0.378.

In the case of `COCCOC(=O)N1C(=O)[C@@]2(c3cc(C#CCCO)ccc31)[C@H](C(=O)Nc1nc3ccccc3s1)[C@H]1C(=O)O[C@H](c3ccccc3)[C@H](c3ccccc3)N1[C@@H]2c1ccc(OCCO)cc1`, the z-score is 0.372 (inactive) in experiment [1]; 4.19 (inactive) in [3]; 1.5 (inactive) in experiment [4]; 0.708 (inactive) in [5]; 1.34 (inactive) in experiment [6]; -0.548 in experiment [7]. The results for the z-score in [8], in experiment [9] and in [10] were 0.82 (inactive), 0.462 (inactive) and 1.37, respectively. Also, the composite z-score in experiment [2] was determined as 0.352.

For the molecule `C=CCOC(=O)[C@H]1[C@@H]2C(=O)O[C@@H](c3ccccc3)[C@@H](c3ccccc3)N2[C@@H](c2ccc(OCCOC(=O)[C@H]3C[C@H]4C(=O)N5CCC[C@H]5C(=O)N4[C@H]3c3ccc(O)cc3)cc2)[C@]12C(=O)Nc1ccc(I)cc12`, the z-score was 0.917 (inactive) in experiment [1]; 0.234 (inactive) in [3]; -0.588 (inactive) in [4]; -1.27 (inactive) in [5]; -1.39 (inactive) in experiment [6]; 0.555 in [7]. The figures for the z-score in [8], in experiment [9] and in experiment [10] were -1.32 (inactive), -1.09 (inactive) and -0.351, respectively. The same molecule yielded a composite z-score in [2] of 1.99.

Consider `CCCCN1CC=CC23O[C@@H]4C=CCOC(=O)[C@@H]4[C@H]2C(=O)N(CCCCCO)[C@@H]3C1=O` (stereo not given in full), for which the z-score in [1] was 0.504 (inactive); in experiment [3], 1.25 (inactive); in [4], 0.882 (inactive); in experiment [5] it was 1.22 (inactive); in experiment [6], 0.529 (inactive); in experiment [7], 0.0401. Moreover, the figures for the z-score in experiment [8], in experiment [9] and in [10] were 0.872 (inactive), 0.381 (inactive) and 1.37, respectively. Moreover, the composite z-score in experiment [2] came to 0.749.

`C[N+](C)(C)CCCC[C@@H]1NC(=O)[C@@H]2C[C@H](C(=O)NCCCCCN)[C@H](c3cccc(OCCO)c3)N2C1=O`: the z-score in [1] was -0.272 (inactive); in experiment [3], 1.85 (inactive); in experiment [4] it was 0.508 (inactive); in experiment [5], 0.214 (inactive); in experiment [6], 0.129 (inactive); in [7] it was -0.0726. The figures for the z-score in experiment [8], in experiment [9] and in experiment [10] were 0.79 (inactive), 0.289 (inactive) and 1.54, respectively. In addition, the composite z-score in experiment [2] was -0.0412.

`O=C1OCCC/C=C\[C@H]2OC34C=CCN(Cc5ccccc5)C(=O)[C@H]3N(CCCCCCO)C(=O)[C@@H]4C12` (stereo not given in full): the z-score was 1.19 (inactive) in experiment [1]; 2.96 (inactive) in [3]; 0.141 (inactive) in experiment [4]; 0.59 (inactive) in [5]; 0.524 (inactive) in [6]; 0.0169 in [7]. Further, the z-score in experiment [8] was 1.12 (inactive); in experiment [9] it was 0.279 (inactive); in [10], 1.88. This molecule showed a composite z-score in experiment [2] of -0.0576.

For `C=C(CCCC)C(=O)CC[C@H](OC(C)=O)c1cccc(OCCO)c1`, the z-score in experiment [1] is 0.648 (inactive); in experiment [3] it was 5.27 (inactive); in experiment [4], -1.77 (inactive); in experiment [5], 1.57 (inactive); in experiment [6] it was -1.85 (inactive); in experiment [7], 0.73. Besides, the z-score in experiment [8] is -1.94 (inactive); in [9] it was -0.766 (inactive); in experiment [10], -2.8. The same molecule registered a composite z-score in experiment [2] of -0.263.

Regarding `C=CCNC(=O)[C@H]1[C@@H]2C(=O)O[C@@H](c3ccccc3)[C@@H](c3ccccc3)N2[C@@H](c2ccccc2OCCO)[C@]12C(=O)Nc1ccc(C#CC3=CCCCC3)cc12`, the z-score in experiment [1] is 0.748 (inactive); in experiment [3], 3.01 (inactive); in experiment [4], 2.25 (inactive); in experiment [5], 0.407 (inactive); in experiment [6] it was 1.71 (inactive); in experiment [7], 0.142. In addition, the z-score in [8] was 1.38 (inactive); in experiment [9], 0.676 (inactive); in [10], 1.75. Moreover, the composite z-score in experiment [2] came out at 0.0919.

As for `O=C1OCCC/C=C\[C@H]2OC34C=CCN(Cn5nnc6ccccc65)C(=O)[C@H]3N(CCCCCCO)C(=O)[C@@H]4C12` (stereo not given in full), the z-score in [1] is 3.64 (inactive); in experiment [3], 3.95 (inactive); in [4], -0.392 (inactive); in [5] it was -0.193 (inactive); in [6], -0.677 (inactive); in experiment [7], 2.58. The z-score is 1.15 (inactive) in [8], 0.377 (inactive) in experiment [9] and 2.11 in [10]. In experiment [2], this molecule registered a composite z-score of -0.481.
